Source: PubChem (National Center for Advancing Translational Sciences (NCATS))
Sampled rows, rich in hits. Any-hit rate of the full collection: about 9.4%.
AMA1-RON2 inh = inhibitors of Plasmodium falciparum AMA1-RON2 interaction | AlphaScreen AMA1-biotinylated RON2 peptide binding | Potency, µM (highest dose often 58.2 µM), hits mostly inhibitors | 360,000 compounds, 0.2% hits; note: nearly all actives have a fitted effect of over 45% in size
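AMA1 (3D7) with his tag at 25 nM final met compounds first, then biotinylated RON2 peptide at 25 nM; detection used donor plus acceptor beads, 10 µg/mL apiece, read by AlphaScreen after 30 min at room temperature.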
Pf growth 96h = inhibits malaria parasite growth, 96 h; 320,000 compounds, 6.9% hits; P. falciparum luciferase reporter growth, 96 h; Potency, µM (titrated, usually from 28.7 µM), actives largely listed as inhibitors
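P. falciparum expressing integrated firefly luciferase, in erythrocytes at 2% hematocrit, 0.05% parasitemia, incubated with compounds 96 h at 37 C, 5% CO2. Growth inhibition read as loss of luminescence; two-generation exposure targets delayed-death apicoplast inhibitors.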
Pf growth 48h = inhibits P. falciparum growth in the first generation, 48 h; P. falciparum luciferase growth in erythrocytes, 48 h; Potency, µM (titrated, usually from 28.7 µM), most hits filed as inhibitors; 310,000 compounds, 5.9% hits
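Read-out is firefly luciferase luminescence from an integrated reporter in P. falciparum, so falling signal marks reduced parasite growth. Infected erythrocytes were at 2% hematocrit and 0.1% parasitemia (final) in Albumax-supplemented RPMI 1640.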
SARS PLP yeast = blocks SARS-CoV papain-like protease in a yeast assay; S. cerevisiae expressing SARS-CoV PLpro, growth rescue; AID 485353; Potency, µM (doses to about 32.9 µM), usual class: activators; 330,000 compounds, 0.19% hits; calls by dose curve; note: nearly all actives have a fitted effect of over 55% in size
Large screens that a line does not name were inactive. Unless noted, calls come from the whole dose curve; as a rule, active = well fitted curve in the direction sought with a large enough effect; inconclusive = small, poorly fitted or top-dose-only effect, or another doubt; inactive = no such curve, though single readings can be large; an effect the other way counts as inactive or inconclusive.

CCCCC(=O)NC(=S)Nc1ccccc1N1CCCCC1	Pf growth 96h inconclusive, Pf growth 48h inconclusive
CC(C)Cc1ccc(C(=O)Nc2ccc(Cc3ccncc3)cc2)o1	none
CC(=O)NC1C(=O)N(CCN2CCOCC2)c2ccc(C)cc21 (configuration not stated)	AMA1-RON2 inh 32µM, Pf growth 96h inconclusive
CCCCN(CCCC)CC(O)COc1ccc(Br)cc1 (configuration not stated)	Pf growth 96h 3.3µM, Pf growth 48h 3.7µM
CCN(CC)CCOC(=O)C1(c2ccc(OC)c(OC)c2)CCCC1	Pf growth 96h inconclusive (no result: Pf growth 48h)
CCOc1cc(CNc2cccc3ccccc23)cc(Br)c1OCC(=O)NC(C)(C)C	Pf growth 96h 9.3µM (no result: Pf growth 48h)
CC(=O)Nc1ccc(NC(=O)C/C(C)=N/NC(N)=S)cc1	Pf growth 96h 1.9µM, Pf growth 48h inconclusive, SARS PLP yeast 11µM
CCN(CC)c1ccc(NC(=O)COC(=O)CSc2ccc(Br)cc2C)cc1	AMA1-RON2 inh 10µM
COc1ccc(C)cc1NC(=O)C(OC(=O)CNC(=O)c1cc(C)cc(C)c1)c1ccccc1 (configuration not stated)	none
N=c1c(S(=O)(=O)c2ccc(Cl)cc2)cc2c(=O)n3ccccc3nc2n1Cc1cccnc1	Pf growth 48h inconclusive
COc1ccc(C2(c3ccc(O)cc3O)CC(c3ccccc3Cl)NC(=S)N2)cc1 (configuration not stated)	Pf growth 48h 12µM
COc1ccc(-c2nnc(NC(=O)c3ccc(F)cc3)o2)cc1	Pf growth 96h inconclusive, Pf growth 48h inconclusive
CC(C)N1C(=O)C(=O)N(CC(=O)N2CCc3ccccc32)C1=O	none
Cc1cccc(OC2(c3ccccc3)OC(=O)c3ccccc32)c1C (configuration not stated)	Pf growth 96h 9.3µM, Pf growth 48h inconclusive
O=C(COC(=O)c1cn(-c2ccccc2)nc1-c1ccccc1)Nc1ncc(Cl)cc1Cl	Pf growth 48h inconclusive
CC(=O)Nc1ccc(-n2nnnc2SCC(=O)NC2CCCC2)cc1	none
CC(=O)c1ccc(N=Nc2ccc(C)cc2)cc1	AMA1-RON2 inh inconclusive
CCOC(=O)Nc1ccc(OC)c([N+](=O)[O-])c1	Pf growth 48h 15µM
COCCn1c(SCC(=O)N2CCCc3ccccc32)nnc1-c1ccoc1C	Pf growth 96h inconclusive
O=C(c1cc(-c2ccco2)on1)N1CCN(c2ccccc2)CC1	Pf growth 96h inconclusive
CN(C)S(=O)(=O)c1ccc(C(=O)Nc2nnc(-c3ccc4c(c3)CCCC4)o2)cc1	none
Cc1ccc2[nH]c(C(=O)N/N=C/c3ccccc3C(=O)O)c(-c3ccccc3)c2c1	Pf growth 96h 0.738µM
Clc1cc2cccnc2c2ncccc12	Pf growth 96h 11.7µM, Pf growth 48h 11.7µM
Cc1occc1C(=O)N1CCN(c2ccc(Cl)cc2)CC1	Pf growth 96h 4.65µM
Cc1nnc(N(Cc2ccco2)C(=O)c2cccc(C#N)c2)s1	none
COc1cccc(/C=N/Nc2c(Cl)cncc2Cl)c1O	none
CN[C@H]1C[C@H]2c3[nH]c4ccccc4c3CCN2C(=O)[C@H]1[C@H](C)O	none (no result: Pf growth 96h, Pf growth 48h, SARS PLP yeast)
O=C(CCl)Nc1ccc(N=Nc2ccccc2)cc1	Pf growth 96h inconclusive, Pf growth 48h 4.7µM
CCCCNC(=O)Nc1ccccc1C(=O)NCCC	none
C[C@@H]1C[C@@H]([C@H](O)CC2CC(=O)NC(=O)C2)C(=O)[C@@H](C)C1	Pf growth 96h 0.1µM, Pf growth 48h 0.1µM
CC(=O)NC1CC2CCCC(C1)N2S(=O)(=O)c1cccc(F)c1 (configuration not stated)	Pf growth 96h 8.3µM (no result: Pf growth 48h)
Cc1nnc(N/N=C/c2cccc(C(F)(F)F)c2)n1N	Pf growth 96h 15µM
O=C(COC(=O)CN1C(=O)C2CC=CCC2C1=O)Nc1cc(C(F)(F)F)ccc1N1CCOCC1 (configuration not stated)	none (no result: Pf growth 48h)
Cc1ccc(NC(=O)CN(C)CC(=O)Nc2c(C)cccc2C)c(Br)c1	Pf growth 96h inconclusive, Pf growth 48h inconclusive
CCN(CC)Cc1cc(Nc2ccnc3cc(Cl)ccc23)ccc1O	Pf growth 96h 0.0033µM, Pf growth 48h 0.0047µM
CC[N+]1(CC)CC2=Cc3c(ccc4ccccc34)C(C)C2C1 (configuration not stated)	Pf growth 96h 1.47µM, Pf growth 48h 2.33µM
CC(C)(C)OC(=O)CNC(=O)c1[nH]cnc1C(=O)Nc1ccc(CNC(=O)OC(C)(C)C)cc1	Pf growth 96h 13.1µM, Pf growth 48h 13.1µM
COc1ccc(/C=C/C(=O)OC2CCCN(C)C2)cc1 (configuration not stated)	Pf growth 96h inconclusive
O=C(NCc1ccco1)C(=O)NCC1OCCN1S(=O)(=O)c1ccc(Br)cc1 (configuration not stated)	Pf growth 48h inconclusive
COc1cc(OC)c(OC)cc1/C=C1\CC(C)C/C(=C\c2cc(OC)c(OC)cc2OC)C1=O (configuration not stated)	AMA1-RON2 inh 31.6µM, Pf growth 96h inconclusive, Pf growth 48h 4.65µM
COc1cc(O)c(C(CCN2CCCC(C)C2)c2ccc(N(C)C)cc2)c(OC)c1 (configuration not stated)	AMA1-RON2 inh inconclusive, Pf growth 96h 0.47µM, Pf growth 48h 0.74µM
CC(C)OC(=O)/C(=C\C=C\c1ccccc1)NC(=O)c1ccccc1	Pf growth 48h 12µM, SARS PLP yeast inconclusive
COc1ccc(S(=O)(=O)N2CCN(CCOc3ccc(Br)cc3)CC2)cc1OC	Pf growth 96h inconclusive, Pf growth 48h 8.3µM
Cc1cc(C)cc(NC(=S)NC2CC3CCCC(C2)N3C2CC2)c1 (configuration not stated)	Pf growth 48h inconclusive
CCc1nc(Sc2nnnn2-c2ccccc2)c2c3c(sc2n1)CCCC3	Pf growth 96h inconclusive, Pf growth 48h 11.7µM
O=C(Nc1ccc(N2CCN(C(=O)c3cccs3)CC2)cc1)c1ccc(Br)o1	Pf growth 96h inconclusive, Pf growth 48h 12µM
COc1cc(CNc2ccc3[nH]c(=O)[nH]c3c2)cc(Br)c1OCC(=O)NC(C)(C)C	Pf growth 96h inconclusive (no result: Pf growth 48h)
COc1ccc(CNN2CCCCC2C(=O)Nc2ccc(OC)c(OCC(C)C)c2)cc1OC (configuration not stated)	Pf growth 96h 15µM
CCOc1ccccc1OCC(=O)NC1CCCCC1	none (no result: Pf growth 48h)
Cc1cc(C)c(NC(=O)CN(C)CC(=O)N(C)CC(=O)Nc2c(Cl)cccc2Cl)c(C)c1	Pf growth 96h inconclusive
CN(C)CCN(C(=O)c1ccc2ccccc2c1)c1nc2cc3c(cc2s1)OCCO3	none
O=C(Nc1ccccc1N1CCOCC1)c1cccnc1Cl	none
O=c1c2ccccc2nc(/C=C/c2cccc([N+](=O)[O-])c2)n1CCCO	none (no result: Pf growth 96h, Pf growth 48h, SARS PLP yeast)
C[N+](C)(C)CCCCCCC(=O)/C=N/O	none
COc1ccccc1-n1c(SCC(=O)O)nnc1-c1ccc(S(=O)(=O)N2CCCCC2)cc1	Pf growth 96h 12µM
CCOc1ccc2ccccc2c1C1NC(=S)N(C)C(C)=C1C(=O)OC (configuration not stated)	Pf growth 96h 3.3µM, Pf growth 48h inconclusive
